According to the antibiotic and cytotoxicity screens of Wong et al. (2023):
Screen size: about 39,000 compounds; about 1,500 (3.8%) were called active. This excerpt belongs to a sample that is enriched for actives.

Test system: HSkMC (human skeletal muscle cells)
Assay: cytotoxicity call (relative viability < 0.9)
Conditions: 10 µM

SMILES | cytotoxicity call
Cc1ccc(C(=O)N(CCCN)[C@@H](c2nc3cc(Cl)ccc3c(=O)n2Cc2ccccc2)C(C)C)cc1 | active
C[C@H](CO)N1C[C@H](C)[C@@H](CN(C)C(=O)Nc2ccc(F)cc2)Oc2ccc(NC(=O)Nc3ccc(C(F)(F)F)cc3)cc2C1=O | inactive
COc1cc2c(cc1OC)CN(C(=O)[C@H]1[C@@H]3C(=O)O[C@@H](c4ccccc4)[C@@H](c4ccccc4)N3[C@@H](c3ccc(O)cc3)[C@]13C(=O)Nc1ccccc13)CC2 | inactive
C[C@H](CO)N1C[C@H](C)[C@H](CN(C)C(=O)Nc2ccc3c(c2)OCO3)OCCCC[C@H](C)Oc2ccc(NC(=O)NC3CCCCC3)cc2C1=O | inactive
COc1ccc(NC(=O)Nc2ccc3c(c2)C(=O)N([C@H](C)CO)C[C@@H](C)[C@H](CN(C)C(=O)Nc2c(C)noc2C)OCCCC[C@@H](C)O3)cc1 | inactive
C[C@@H]1CN([C@@H](C)CO)C(=O)c2cc(NC(=O)Nc3ccc(C(F)(F)F)cc3)ccc2O[C@@H](C)CCCCO[C@H]1CN(C)S(=O)(=O)c1cn(C)cn1 | inactive
C[C@@H]1CN([C@@H](C)CO)C(=O)c2c(c3ccccc3n2C)-c2ccccc2CO[C@@H]1CN(C)C(=O)c1cc(Cl)cc(Cl)c1 | inactive
OC[C@H]1O[C@@H](S[C@@H]2O[C@H](CO)[C@H](O)[C@H](n3cc(-c4cccc(F)c4)nn3)[C@H]2O)[C@H](O)[C@@H](n2cc(-c3cccc(F)c3)nn2)[C@H]1O | inactive
C[C@@H]1CCCCO[C@@H](CN(C)C(=O)Cc2ccccc2)[C@@H](C)CN([C@@H](C)CO)C(=O)c2cc(NC(=O)Nc3ccc(C(F)(F)F)cc3)ccc2O1 | inactive
C[C@@H]1CCCCO[C@@H](CN(C)Cc2ccccc2)[C@H](C)CN([C@@H](C)CO)C(=O)c2cc(NC(=O)Nc3ccc(C(F)(F)F)cc3)ccc2O1 | inactive
C[C@@H]1CN([C@H](C)CO)C(=O)c2cccc(NC(=O)Nc3ccc(F)cc3)c2O[C@H]1CN(C)CC1CCCCC1 | inactive
COc1ccc(S(=O)(=O)Nc2ccc3c(c2)CC(=O)N([C@H](C)CO)C[C@@H](C)[C@@H](CN(C)S(=O)(=O)c2ccc(OC)cc2)O3)cc1 | inactive
Cc1noc(C)c1NC(=O)N(C)C[C@H]1Oc2c(NC(=O)NC(C)C)cccc2C(=O)N([C@H](C)CO)C[C@H]1C | inactive
CC(C)NC(=O)Nc1cccc2c1O[C@@H](CN(C)S(=O)(=O)c1cccs1)[C@@H](C)CN([C@@H](C)CO)C2=O | inactive
Cc1noc(C)c1NC(=O)N(C)C[C@H]1OCCCC[C@@H](C)Oc2ccc(NC(=O)c3ccccc3)cc2C(=O)N([C@@H](C)CO)C[C@H]1C | inactive
O=C(C[C@@H]1CC[C@@H]2[C@H](COC[C@@H](O)CN2S(=O)(=O)c2ccc(F)cc2)O1)NCc1ccc(Cl)c(Cl)c1 | inactive
O=C(C[C@H]1CC[C@@H]2[C@H](COC[C@H](O)CN2C(=O)c2ccncc2)O1)NC1CCC1 | inactive
C[C@@H]1CCCCO[C@H](CN(C)Cc2ccccc2)[C@H](C)CN([C@H](C)CO)C(=O)c2cc(NC(=O)Nc3cccc4ccccc34)ccc2O1 | active
C[C@H](CO)N1C[C@H](C)[C@@H](CN(C)Cc2ccc(-c3ccccc3)cc2)Oc2ccc(NS(=O)(=O)c3cccs3)cc2C1=O | inactive
C[C@H]1CCCCO[C@@H](CN(C)Cc2ccc3c(c2)OCO3)[C@@H](C)CN([C@@H](C)CO)C(=O)c2cc(NC(=O)Nc3cccc4ccccc34)ccc2O1 | active
C[C@H]1CN([C@@H](C)CO)C(=O)c2cccc(NC(=O)c3ccc(-c4nccs4)cc3)c2O[C@@H]1CN(C)Cc1ccc(C(F)(F)F)cc1 | active

SMILES | cytotoxicity call
C[C@H]1CN([C@@H](C)CO)C(=O)c2cc(NC(=O)Nc3ccccc3)ccc2O[C@@H]1CN(C)Cc1ccc(Cl)c(Cl)c1 | inactive
C[C@H]1CN([C@@H](C)CO)C(=O)c2cc(NC(=O)Nc3ccc(C(F)(F)F)cc3)ccc2O[C@@H]1CN(C)S(=O)(=O)c1ccc(F)cc1 | inactive
C[C@H]1CN([C@@H](C)CO)C(=O)c2c(c3ccccc3n2C)-c2ccccc2CO[C@H]1CN(C)Cc1cccc(C(F)(F)F)c1 | inactive
C[C@@H]1CN([C@@H](C)CO)C(=O)Cc2cc(NC(=O)CCCCCC(=O)Nc3ccccc3N)ccc2O[C@H]1CN(C)Cc1ccc(-c2ccccc2)cc1 | inactive
C[C@@H]1CCCCO[C@@H](CN(C)CC2CC2)[C@H](C)CN([C@H](C)CO)C(=O)c2cc(NC(=O)Cc3ccccc3)ccc2O1 | inactive
C[C@@H]1CN([C@@H](C)CO)C(=O)c2cccc(NS(=O)(=O)c3cccs3)c2O[C@H]1CN(C)C(=O)Nc1cccc2ccccc12 | inactive
C[C@H](CO)N1C[C@H](C)[C@H](CN(C)C(=O)c2cnccn2)Oc2cc(Br)ccc2S1(=O)=O | inactive
C[C@H]1CN([C@@H](C)CO)C(=O)Cc2cc(NS(=O)(=O)c3cn(C)cn3)ccc2O[C@H]1CN(C)S(=O)(=O)c1ccc(Cl)cc1 | inactive
COc1ccc(S(=O)(=O)Nc2ccc3c(c2)C(=O)N([C@@H](C)CO)C[C@H](C)[C@@H](CN(C)Cc2ccc(C(F)(F)F)cc2)OCCCC[C@@H](C)O3)cc1 | inactive
CC(C)N1CC[C@@H](CN(C)Cc2ccc(Cl)cc2)Oc2c(NC(=O)c3ccncc3)cccc2C1=O | inactive
C[C@@H]1CN([C@H](C)CO)C(=O)c2cc(NS(=O)(=O)c3ccc(Cl)cc3)ccc2O[C@@H]1CN(C)Cc1ccc(C(F)(F)F)cc1 | active
Cc1ccc(S(=O)(=O)Nc2ccc3c(c2)CC(=O)N([C@@H](C)CO)C[C@@H](C)[C@@H](CN(C)Cc2ccc(-c4ccccc4)cc2)O3)cc1 | active
C[C@@H]1CN([C@@H](C)CO)C(=O)c2cc(NC(=O)Nc3ccc(C(F)(F)F)cc3)ccc2O[C@H]1CN(C)Cc1ccc(Cl)c(Cl)c1 | inactive
Cc1ccc(OC(=O)N(C)C[C@@H]2OCc3ccccc3-c3ccccc3C(=O)N([C@@H](C)CO)C[C@@H]2C)cc1 | inactive
CO[C@@H]1[C@H](O[P@@](=O)(S)OC[C@H]2O[C@@H](n3cnc4c(N)ncnc43)C[C@@H]2O)[C@@H](CO)O[C@H]1n1ccc(=O)[nH]c1=O | active
C[C@H](CO)N1C[C@H](C)[C@H](CN(C)C(=O)Nc2ccc(F)cc2)OCCCC[C@H](C)Oc2ccc(NS(=O)(=O)c3ccccc3)cc2C1=O | inactive
C[C@H](CO)N1C[C@H](C)[C@H](CN(C)CC2CCCCC2)Oc2ccc(NC(=O)Nc3ccc(C(F)(F)F)cc3)cc2CC1=O | active
C[C@H]1CN([C@@H](C)CO)C(=O)c2cccc(NC(=O)Nc3ccc(C(F)(F)F)cc3)c2O[C@H]1CN(C)C(=O)NC1CCCCC1 | inactive
C[C@@H]1CN([C@H](C)CO)C(=O)c2cccc(NC(=O)Nc3ccc(C(F)(F)F)cc3)c2O[C@@H]1CN(C)Cc1ccc(Oc2ccccc2)cc1 | active
C[C@@H]1CN([C@H](C)CO)C(=O)c2cc(NS(=O)(=O)c3ccccc3)ccc2O[C@@H]1CN(C)S(=O)(=O)c1cccs1 | inactive
Cc1ccc(Oc2ccc(CN)cc2)cc1 | inactive

SMILES | cytotoxicity call
C[C@@H]1CN([C@H](C)CO)C(=O)Cc2cc(NS(=O)(=O)c3cn(C)cn3)ccc2O[C@H]1CN(C)S(=O)(=O)c1ccc(F)cc1 | inactive
CO[C@H]1CN(C)C(=O)c2ccc(NS(=O)(=O)CC(F)(F)F)cc2OC[C@@H](C)N(C(=O)NC(C)C)C[C@@H]1C | inactive
Cc1ccc(S(=O)(=O)N(C)C[C@@H]2OCCCC[C@@H](C)Oc3ccc(NS(C)(=O)=O)cc3C(=O)N([C@@H](C)CO)C[C@H]2C)cc1 | inactive
C[C@@H]1CCCCO[C@@H](CN(C)C(=O)C2CCCCC2)[C@H](C)CN([C@@H](C)CO)C(=O)c2cc(NS(=O)(=O)c3ccc(Cl)cc3)ccc2O1 | inactive
COc1cccc(S(=O)(=O)Nc2ccc3c(c2)[C@H]2C[C@H](CC(=O)NCCc4ccccc4)O[C@H](CO)[C@H]2O3)c1 | inactive
COc1ccc(NC(=O)N(C)C[C@@H]2Oc3ccc(NC(=O)Nc4cccc5ccccc45)cc3C(=O)N([C@H](C)CO)C[C@@H]2C)cc1 | inactive
Cn1cnc(S(=O)(=O)N2C[C@@H](O)COC[C@H]3O[C@H](CC(=O)NC4CCC4)CC[C@@H]32)c1 | inactive
C[C@H]1CCCCO[C@H](CN(C)Cc2ccc(C(F)(F)F)cc2)[C@@H](C)CN([C@@H](C)CO)C(=O)c2cc(NC(=O)Cc3ccccc3)ccc2O1 | inactive
Cc1ccc(S(=O)(=O)N(C)C[C@@H]2Oc3ccc(NS(=O)(=O)c4cn(C)cn4)cc3C(=O)N([C@H](C)CO)C[C@@H]2C)cc1 | inactive
C[C@H](CO)N1C[C@H](C)[C@@H](CN(C)C(=O)Cc2ccncc2)Oc2cc(C#CC3CCCCC3)ccc2S1(=O)=O | inactive
CC(=O)NCC(=O)N1CCC2(CC1)CN(c1cnn(C)c1)C(=O)CO2 | inactive
Nc1ncnc2c1ncn2[C@@H]1O[C@H](CO)[C@@H](O)[C@H]1O | inactive
C[C@@H]1CN([C@@H](C)CO)C(=O)c2ccccc2-c2ccccc2CO[C@H]1CN(C)C(=O)Nc1ccc(F)cc1 | inactive
O=C(C[C@H]1C[C@@H]2c3cc(NC(=O)NC4CCCC4)ccc3O[C@@H]2[C@@H](CO)O1)NCc1ccc(-c2ccccc2)cc1 | active
COc1ccc([Si](C)(C)[C@@H]2[C@@H](CCO)O[C@]3(C(=O)N(Cc4ccc(N5C(=O)c6cccc7cccc5c67)cc4)c4ccccc43)[C@H]2C)cc1 | inactive
CCC(C)C1OC2(C=CC1C)CC1CC(CC=C(C)C(OC3CC(OC)C(OC4CC(OC)C(NC(C)=O)C(C)O4)C(C)O3)C(C)C=CC=C3COC4C(O)C(C)=CC(C(=O)O1)C34O)O2 (stereo unspecified) | inactive
C[C@H]1CN([C@@H](C)CO)C(=O)CCCn2nncc2CO[C@@H]1CN(C)C(=O)Nc1ccc(N2CCCCC2)cc1 | inactive
COc1ccc(S(=O)(=O)N[C@H]2C=C[C@@H](CC(=O)N3CCN(c4ccccc4)CC3)O[C@H]2CO)cc1 | inactive
C=CCNC(=O)[C@@H]1[C@H]2C(=O)O[C@H](c3ccccc3)[C@H](c3ccccc3)N2[C@H](c2ccc(OCCO)cc2)[C@@]12C(=O)Nc1ccc(C#CC3=CCCCC3)cc12 | inactive
